Source: PubChem BioAssay (National Center for Advancing Translational Sciences (NCATS))
Only a selection was taken, and hits are over-represented in it overall.
RE007 growth inh – less growth of the S. pombe RE007 Vpr strain | S. pombe RE007 Vpr strain, BacTiter-Glo ATP luminescence, 24 h | Potency, µM (doses to about 92.2 µM), most hits filed as inhibitors | 0.21% of 360,000 active | AID 651644; active = well fitted falling curve with a large enough effect; inconclusive = small, poorly fitted or top-dose-only effect; inactive = no such curve, though single readings can be large or run the other way; note: nearly all actives have a fitted effect of over 50% in size
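Fission yeast RE007 carrying one integrated HIV-1 vpr copy, seeded at OD 0.01 in PMG+AL medium with 23 nL pinned compound. Grown 24 h at 30 degrees; viability read by BacTiter-Glo luminescence after 5 min.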
Shiga inhibitor – inhibitors of Shiga toxin in Vero cells; inhibition, % at 38.7 µM; AID 2315; Vero cells, Shiga toxin protein synthesis inhibition reporter; 9.2% of 290,000 active; in the data active = inhibition mostly above about 28%, no sharp cut-off; inactive = mostly below about 43%
Giardia FBPA inh-1 – Giardia lamblia aldolase inhibition; Potency, µM (titrated, usually from 59.6 µM), most hits filed as inhibitors; A8B2U2; 0.71% of 290,000 active; purified Giardia FBPA; note: nearly all actives have a fitted effect of over 55% in size
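40 nM FBPA preincubated 10 min at RT with compound (up to 57.5 uM final), then substrate plus GAPDH/TPI/NAD/arsenate coupling and diaphorase/resazurin added. Fluorescence read after 20 min at RT, 525/598 nm.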
TbPYK inhibitor – blocks Trypanosoma brucei pyruvate kinase; Q57TT1; TbPYK enzyme, Kinase-Glo Plus ATP luminescence, 45 min; Potency, µM (top dose mostly 76.8 µM), most hits filed as inhibitors; 0.12% of 410,000 active; AID 624173; note: nearly all actives have a fitted effect of over 50% in size
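Glycolytic pyruvate kinase of T. brucei was incubated with substrate, test compound and 130 uM ADP for 45 minutes at room temperature. Luminescent Kinase-Glo Plus signal was measured after 10 minutes.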
CHX counter – counter-screen hit for Shiga toxin inhibitors, cycloheximide | cell reporter, cycloheximide protein synthesis inhibition counterscreen | max response, % | 12% of 300,000 active | AID 2314; in the data active = max response mostly above about 13%, no sharp cut-off; inactive = mostly below about 14%; note: read at 38.3 µM for the half of the compounds with a filed dose
LmPK inh – blocks Leishmania mexicana pyruvate kinase activity | Q27686 | purified LmPK, Kinase-Glo ATP luminescence, 1 h | Potency, µM (top dose mostly 57.5 µM), hits mostly inhibitors | 0.37% of 290,000 active
Target sequence (Q27686 whole entry, looked up): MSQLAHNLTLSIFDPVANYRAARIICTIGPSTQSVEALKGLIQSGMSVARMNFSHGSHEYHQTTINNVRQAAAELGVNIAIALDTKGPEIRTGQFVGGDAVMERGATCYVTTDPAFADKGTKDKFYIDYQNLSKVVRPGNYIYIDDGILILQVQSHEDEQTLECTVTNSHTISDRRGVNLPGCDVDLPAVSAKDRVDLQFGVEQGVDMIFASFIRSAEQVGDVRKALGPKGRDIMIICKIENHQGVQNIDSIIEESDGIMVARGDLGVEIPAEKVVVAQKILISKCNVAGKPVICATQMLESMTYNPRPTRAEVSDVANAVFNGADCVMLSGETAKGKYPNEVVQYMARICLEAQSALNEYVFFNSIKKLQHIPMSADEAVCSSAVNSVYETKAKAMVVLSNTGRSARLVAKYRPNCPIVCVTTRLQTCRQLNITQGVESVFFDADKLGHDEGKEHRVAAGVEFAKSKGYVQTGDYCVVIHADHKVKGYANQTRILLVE
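ATP generated from ADP (0.1 mM) and PEP (0.5 mM) by 0.1 nM LmPK over 1 h at room temperature (pH 7.2 imidazole buffer) was detected by coupled luciferase luminescence. Values were normalized to uninhibited and no-enzyme wells.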
Giardia growth – blocks growth of Giardia lamblia trophozoites | shares compounds with Giardia FBPA inh-1 | Giardia lamblia trophozoite growth inhibition | Potency, µM (top dose mostly 57.5 µM), most hits filed as inhibitors | 5% of 1,500 active | AID 2785;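 note: trophozoites exposed to compound for 48 h at 37 °C; nearly all actives have a fitted effect of over 70% in size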
Mammalian tox – mammalian cytotoxicity of Giardia aldolase inhibitor hits; mammalian cell viability counter-screen, qHTS; shares compounds with Giardia FBPA inh-1; AID 2786; Potency, µM (top dose mostly 57.5 µM), usual class: inhibitors; 4% of 1,500 active;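 note: Chinese hamster ovary cells used as mammalian cytotoxicity surrogate; viability measured as cellular ATP by luminescence; compound exposure lasted 48 h before reading; nearly all actives have a fitted effect of over 60% in size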
Giardia FBPA inh-2 – confirmation of Giardia fructose-bisphosphate aldolase inhibitors | shares compounds with Giardia FBPA inh-1 | purified Giardia aldolase enzyme activity, qHTS | Potency, µM (top dose mostly 57.5 µM), hits mostly inhibitors | 5% of 1,500 active; note: nearly all actives have a fitted effect of over 45% in size
Rabbit aldolase – rabbit FBP aldolase inhibition by Giardia aldolase hits; shares compounds with Giardia FBPA inh-1; Rabbit muscle FBPA enzyme inhibition, selectivity counter-screen; Potency, µM (series often up to 57.5 µM), hits mostly inhibitors; 4% of 1,500 active; note: nearly all actives have a fitted effect of over 60% in size
GAPDH counter – GAPDH inhibition flagged for Giardia aldolase hits; shares compounds with Giardia FBPA inh-1; GAPDH coupling enzyme counterscreen, biochemical, qHTS; Potency, µM (top dose mostly 57.5 µM), hits mostly inhibitors; 6% of 1,500 active; note: nearly all actives have a fitted effect of over 55% in size
Hits are given with their value; 0 = inactive; ? = inconclusive; - = no result shown; [ ] = another dose, or the depositor's remark. Unless noted, calls come from the whole dose curve; as a rule, active = well fitted curve in the direction sought with a large enough effect; inconclusive = small, poorly fitted or top-dose-only effect, or another doubt; inactive = no such curve, though single readings can be large; an effect the other way counts as inactive or inconclusive.

SMILES	RE007 growth inh	Shiga inhibitor	Giardia FBPA inh-1	TbPYK inhibitor	CHX counter	LmPK inh	Giardia growth	Mammalian tox	Giardia FBPA inh-2	Rabbit aldolase	GAPDH counter
COc1ccc(-c2cc(=O)[nH]c(=S)[nH]2)cc1	0	0	16µM	0	0	0	?	0	0	0	0
Cc1cc(C)c(Cn2c3ccccc3c3cnn(CC(=O)NCC(C)c4ccccc4)c(=O)c32)c(C)c1 (configuration not stated)	-	-	-	0	-	-	-	-	-	-	-
Cc1cccc(OCc2nc(-c3ccccn3)n[nH]2)c1	0	0	?	0	0	0	-	-	-	-	-
COc1cc(/C=C(/C#N)C(=O)Nc2ccccc2)ccc1OCc1ccc(C(=O)O)cc1	0	0	0	0	0	0	-	-	-	-	-
CCOC(=O)CCCc1ccc(/C(C)=N/NC(N)=S)cc1	0	0	6.3µM	0	15	0	0	0	0	0	0
COC/C=C/C1=CC2=CC(=O)C(C)(OC(=O)c3cnc4ccccc4n3)C(=O)C2=CN1CCN1CCOCC1 (configuration not stated)	0	0	16µM	0	0	0[11.5 µM]	0	0	?	?	?
COc1ccc(-n2nnnc2SCC(=O)c2ccc(O)c(O)c2)cc1	0	0	?	0	0	0	0	?	0	0	0
C[C@@]12CCC(OC(=O)c3ccccc3)CC1CCc1ccccc12 (some centres not stated)	-	-	0	-	-	-	-	-	-	-	-
Cn1c(=O)n(CC(=O)O)c(=O)c2c1nc1n2CCCN1c1ccc(Cl)cc1	-	-	-	0	-	-	-	-	-	-	-
CN(Cc1ccccc1)c1nnc(NC(=O)Nc2cccc(Br)c2)s1	-	-	-	0	-	-	-	-	-	-	-
CCOC(=O)c1ccc(Oc2coc3cc(O)ccc3c2=O)cc1	0	0	0	0	0	0	-	-	-	-	-
CCC1(c2ccc(Cl)cc2)NC(=O)N(Cc2ccc(C(=O)OC)cc2)C1=O (configuration not stated)	0	0	0	0	0	0	-	-	-	-	-
N#CC1=C(S)N(c2ccccc2)C(c2cccs2)NC1=O (configuration not stated)	0	0	6.3µM	0	0	0	0	0	0	0	0
CCN1C(=O)[C@H]2[C@@H](c3ccc(OC)cc3)N[C@]3(CCCN(CC4CCCCC4)C3=O)[C@H]2C1=O	0	-	-	0	-	-	-	-	-	-	-
COC(=O)c1c(Oc2ccc(Br)cc2)nnc(-c2ccccc2)c1-c1ccccc1	-	-	-	0	-	-	-	-	-	-	-
COc1ccccc1NC(=O)Cn1c(CCC(=O)O)ccc1-c1ccccc1	0	0	0	0	0	0	-	-	-	-	-
COc1cc(/C=N/Nc2nc(=O)[nH]nc2C)cc([N+](=O)[O-])c1O	0	57	20µM	0	25	0	?	0	0	0	0
COc1ccc(-c2nc3ccc(C)cn3c2Cc2ccsc2)cc1OC	?	-	-	0	-	-	-	-	-	-	-
c1ccc(-c2nc(-c3ccncc3)n[nH]2)nc1	0	0	3.5µM	0	0	?	0	0	0	0	0
COc1cc2[nH]c(=O)c(C(=O)NCc3ccc(C)cc3)c(O)c2cc1OC	0	-	-	0	-	-	-	-	-	-	-
O=C(N/N=C\c1ccc[nH]1)c1cncc(Br)c1	0	0	0	0	0	0	-	-	-	-	-
NS(=O)(=O)c1ccc(NC(=S)NC(=O)c2cccs2)cc1	0	0	18µM	0	0	0	?	0	0	0	0
CC(C)C[C@@H](CSc1ccc(Br)cc1)N1CCN(CCc2ccccc2)CCC1=O	0	0	0	0	0	0	-	-	-	-	-
Cc1ccc(C(=O)Nc2ncc([N+](=O)[O-])s2)cc1	?	0	16µM	0	0	?	?	40µM	?	25µM	28µM
C/C(=N\NC(N)=S)c1ccc2c(c1)OCCO2	0	43	18µM	0	26	0	?	0	0	0	0
SMILES	RE007 growth inh	Shiga inhibitor	Giardia FBPA inh-1	TbPYK inhibitor	CHX counter	LmPK inh	Giardia growth	Mammalian tox	Giardia FBPA inh-2	Rabbit aldolase	GAPDH counter
O=C(O)c1cc(-c2ccccn2)n[nH]1	0[3.69 µM]	0	6.3µM	-	0	0	0	0	0	0	0
COc1ccc(CNc2ccnc(-c3ccccc3OC)n2)c(OC)c1	-	-	0	-	-	-	-	-	-	-	-
CCCc1nn2c(=O)cc(CSCC(=O)Nc3ccccc3OC)nc2s1	0	0	0	0	0	0	-	-	-	-	-
O=S(=O)(Nc1cccc(-c2cn3cccnc3n2)c1)c1ccc(Cl)cc1	0	0	0	0	0	0	-	-	-	-	-
COc1ccc2[nH]c(=S)[nH]c2c1	0	0	7.1µM	0	0	0	0[10.4 µM]	0	0	0	0
C/C(=N\NC(N)=S)c1ccccc1	0	0	16µM	0	0	0	0	0	0	0	0
COc1ccc2nc(NC(=O)CSc3nccc(C)n3)sc2c1	0	0	0	0	0	0	-	-	-	-	-
NS(=O)(=O)c1ccc(NC(=S)NC(=O)c2ccc(Br)o2)cc1	0	0	18µM	0	0	0	0[10.4 µM]	0	0	0	0
Cc1cc(=O)[nH]c(SCC(=O)c2ccc(O)c(O)c2)n1	0	0	8.9µM	0	0	0	?	0	?	0	0
CCCCc1ccc(NC(=O)CC(C)=O)cc1	0	0	0	0	0	0	-	-	-	-	-
Cn1c(SCC(=O)c2ccc(O)c(O)c2)nnc1-c1cccs1	0	0	5µM	0	26	0	0	0	?	0	0
CCCC(=O)N(CCN1CCOCC1)c1nc2c(OC)ccc(OC)c2s1	0	0	?	0	0	0	-	-	-	-	-
CN(C)S(=O)(=O)c1ccc(NC(=S)NC(=O)c2ccc(Br)o2)cc1	-	0	16µM	-	0	0	0[10.4 µM]	0	0	0	0
Cc1n[nH]c(=O)nc1N/N=C/c1ccc(O)c([N+](=O)[O-])c1	0	0	18µM	0	0	?	14µM	0	0	0	0
O=C(O)COc1ccc(Br)cc1/C=N\Nc1ccccn1	0	0	11µM	0	0	0	0	0	0	0	0
Cc1ccc(NC(=O)c2sc3nc(-c4ccc(F)cc4)cn3c2C)c(C)c1	-	-	-	0	-	-	-	-	-	-	-
O=[N+]([O-])c1ccc(O)c(/C=N/Nc2ccccn2)c1	?	0	5µM	0	22	0	?	20µM	?	0	0
c1ccc2[nH]c(SN3CCOCC3)nc2c1	-	0	3.5µM	-	0	0	?	0	0	0	?
COc1ccc(-n2nc(N)c3c(=O)oc(N(C)C)nc32)cc1	0	0	0	0	0	0	-	-	-	-	-
